Laboratory results from PubChem BioAssay (NCI).
The panel holds about 79,000 compounds, 15% with a hit somewhere; the sample as a whole holds those more often. A number with no mark means an inactive call. Calls of active or inactive are those of the source. Rule as the data show it: active = growth inhibition above about 70%; inactive = the rest.

Key:
[1] = NCI Yeast Anticancer Drug Screen. Data for the rad50 strain (AID 155);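 also: 0% = growth of vehicle-only cultures of the same strain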; conditions: S. cerevisiae rad50 strain growth inhibition; at 50.0 µM; active compounds read high
How it was run: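 Genetically altered yeast (DNA repair pathway); compound treatment; growth inhibition vs vehicle ctrl.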

[2] = NCI Yeast Anticancer Drug Screen. Data for the mec2-1 strain (AID 157); conditions: S. cerevisiae mec2-1 strain, at 50.0 µM, active compounds read high
How it was run: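 Mutant yeast (mec2-1) grown with compound; growth inhibition relative to vehicle control reported.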

[3] = NCI Yeast Anticancer Drug Screen. Data for the sgs1 mgt1 strain (AID 161);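 also: 0% = growth of cultures given vehicle only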; conditions: S. cerevisiae sgs1 mgt1 strain, at 50.0 µM, active compounds read high
How it was run: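 This yeast growth screen uses a strain with defined DNA-repair lesions; compound-treated growth is compared with vehicle-treated growth.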

[4] = NCI Yeast Anticancer Drug Screen. Data for the cln2 rad14 strain (AID 165);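 also: 0% = growth equal to vehicle treated cultures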; conditions: S. cerevisiae cln2 rad14 strain, at 50.0 µM, active compounds read high
How it was run: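 Readout is yeast growth inhibition versus vehicle-treated controls, using a strain with cln2 and rad14 alterations exposed to compound.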

[5] = NCI Yeast Anticancer Drug Screen. Data for the bub3 strain (AID 167); conditions: S. cerevisiae bub3 mutant strain, at 50.0 µM, active compounds read high
How it was run: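 Yeast carrying a defined mutation is treated with each compound, and growth is compared with that of vehicle-exposed cells to give inhibition.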

[6] = NCI Yeast Anticancer Drug Screen. Data for the mlh1 rad18 strain (AID 175); conditions: S. cerevisiae mlh1 rad18 strain growth inhibition; at 50.0 µM; active compounds read high
How it was run: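 Genetically defined yeast (DNA repair-deficient) exposed to compounds; growth inhibition determined relative to vehicle.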

Row | SMILES | growth inhibition [1] | growth inhibition [2] | growth inhibition [3] | growth inhibition [4] | growth inhibition [5] | growth inhibition [6]
1 | COC1C(=O)CCC2(CO2)C1(O)C1(C)OC1CC=C(C)C (configuration not stated) | -22.9% | -34.4% | -31.6% | -5.2% | -28.2% | -25.8%
2 | O=C(/C=C(/Nc1ccccc1)c1ccccc1)c1ccccc1 | 7.3% | 11.4% | 8.9% | 35.5% | 15.9% | 34.2%
3 | NC(=O)c1ccccc1NC(=O)CCCOc1ccccc1 | -11.5% | 8.35% | 16.8% | -5.8% | -14.3% | 9.2%
4 | COC(=O)c1ccccc1NCc1cc(Cl)ccc1O | 96.2% (active) | 97.3% (active) | 96.7% (active) | 92.8% (active) | 95.8% (active) | 94.9% (active)
5 | COc1ccc(N2C(=O)[C@@H]3[C@H](C2=O)c2[nH]c4ccccc4c2C2CCC(C(C)(C)C)C[C@@H]23)cc1 (some centres not stated) | 29.6% | 4.1% | 12.3% | 31.4% | 6.2% | 7.85%
6 | CNc1ccccc1C(=O)N/N=C/C1CCCCC1 | 0.6% | -2.65% | 16.6% | -6.85% | 9.85% | 8.35%
7 | Cc1ccc(NC(=S)N2CCCCC2)cc1C | -1.9% | 13.2% | 19.3% | -19.2% | 25.4% | 15.4%
8 | C[N+](C)(C)C=Nc1cccc2c1CCCC2 | 2.6% | -37.8% | -26.4% | -7.05% | 6.05% | 1.55%
9 | COc1ccc2c(c1)[n+]([O-])c(/C(C)=N/NC(N)=S)c(C)[n+]2[O-] | 65.6% | 12.2% | 41.6% | 11.4% | 61% | 47.1%
10 | C=CCOC(=O)Cc1ccccc1C(=O)OCC=C | -7.55% | -1.2% | -6.6% | -42.2% | 21.4% | -6.25%
11 | CC(=O)OCCc1nnnn1C | 4.9% | -9.95% | -14.6% | -22.5% | 2.45% | 10.4%
12 | CC(C)NCC(O)c1ccc(O)c2ncccc12 (configuration not stated) | 1.95% | 24.3% | 5.9% | 5.15% | -22.1% | -7.15%
13 | Cc1ccc(/[N+]([O-])=N/N2C(=O)c3ccccc3C2=O)cc1 | -15.4% | -18.6% | -10.1% | -23.5% | -16.6% | -2.9%
14 | O=C1c2ccccc2CC12Cc1cc3c(cc1C2=O)CCC3 (configuration not stated) | 5.05% | -16.9% | -17.2% | 25.5% | 44.4% | 18.9%
15 | CCOc1ccc(OCC)c2c1C(=O)c1ccccc1C2=O | -6.8% | 15.3% | 1.15% | -1.3% | 9.15% | -5.8%
16 | N#CC1=C(Nc2ccccc2)CCC1 | 5% | -11.6% | -0.8% | -38.8% | 2.25% | -5.4%
17 | O=c1[nH]nc(SCc2ccccc2)c(=O)[nH]1 | -18.1% | -3.5% | -16.6% | -5.8% | 0% | -18.9%
18 | CSc1nc(NC2OCC(O)C(O)C2O)cc(=O)[nH]1 (configuration not stated) | 7.75% | -0.95% | 10.8% | -2.25% | -13.8% | 1.3%
19 | CCn1c2ccccc2c2c(-c3ccccc3)cc3c(c21)C(=O)N(c1ccccc1)C3=O | -0.3% | -8.95% | 3.45% | -54% | -7.9% | -9.9%

Row | SMILES | growth inhibition [1] | growth inhibition [2] | growth inhibition [3] | growth inhibition [4] | growth inhibition [5] | growth inhibition [6]
20 | O/N=C(\c1ccccc1)c1ccc2ncccc2c1 | 37% | 41.2% | 27.9% | 2.8% | 7.45% | 23.3%
21 | N#CC1CNC(=S)N=C1c1ccccc1 (configuration not stated) | 11.5% | 17.8% | 17.9% | -74.6% | 0.9% | 12.1%
22 | C#CCCOC(=O)c1ccccc1OC(C)=O | -0.8% | -9.55% | -2.3% | 11.5% | 7.15% | 5.15%
23 | C(=N/Nc1ccccc1)/c1ccco1 | 31.6% | -1% | -2.05% | 13.7% | 12.5% | 54.9%
24 | CCCS(=O)(=O)CCCCCCCCCCC(=O)O | -5.45% | -11.4% | -7.8% | -28.7% | -7.15% | -6.2%
25 | CCC(O)(CC)c1ccc2ncccc2c1 | 3.6% | 6.05% | 7.7% | -19.1% | -6.65% | 7%
26 | O=C(OCc1ccccc1CN1CCOCC1)c1cccc(Cl)c1 | 13.8% | -1.55% | 17.3% | -0.05% | -6.25% | 7.35%
27 | COC(=O)NS(=O)(=O)C1=Cc2cccc3cccc1c23 | 8.55% | 4.95% | 9.25% | 9.75% | 6.35% | 8.4%
28 | Cc1ccc(Nc2nnc(-c3ccc4c(c3)OCO4)o2)c(C)c1 | 22.8% | 1.6% | -4.4% | -2.15% | -4% | 14.8%
29 | CCCCCCC(=O)C(=O)O | 41.4% | 37.8% | 35.5% | 3.65% | 18.9% | 59.5%
30 | CCN(CC)CCCNc1ccnc2c(N)cccc12 | 3.1% | 1.4% | 5.65% | 9.75% | 5.45% | 6.75%
31 | Cc1ccc(C)c2c3c(sc12)CCCC3 | -7.85% | -5.4% | -7.15% | -17.2% | 0.45% | 2.95%
32 | Cc1ccc(S(=O)(=O)N/N=C(\C(=O)Nc2cccc([N+](=O)[O-])c2)c2nc3ccc([N+](=O)[O-])cc3[nH]c2=O)cc1 | -3% | -6% | 3.65% | 7.4% | -3.1% | 2.2%
33 | CCS(=O)(=O)/C=C/c1ccco1 | 28.3% | -18.6% | 5.45% | -36.9% | 19.6% | -14.9%
34 | O=S(=O)(NCC(Cl)CCl)c1ccccc1 (configuration not stated) | 0.7% | -2.8% | -12.7% | 3.85% | 3.55% | 5%
35 | C[N+]1(C)N=C(c2ccccc2)C=C1[O-] | 13.4% | -9.75% | -6.65% | -53.9% | -2.5% | -3.85%
36 | CCCCC(Sc1cc(Cl)c(C)cc1S(=O)(=O)Nc1n[nH]c(N)n1)C(=O)OC (configuration not stated) | -4.85% | -12.3% | 50% | 7% | -18.8% | 5.75%
37 | O=S1OC(c2ccccc2)(c2ccccc2)C(c2ccccc2)(c2ccccc2)O1 | -29.9% | -16.6% | 2.2% | 11.6% | -13.2% | -17.4%
